Laboratory results: PubChem BioAssay (Tox21)
Records with an inconclusive call do not appear. Unmarked numbers belong to inactive results. Calls come from the whole dose curve; as a rule, active = well fitted inhibition curve with a large enough effect in the signal ratio in the repeat runs, with a control signal flat; inconclusive = weak or mixed curves, or effect the other way; inactive = flat fitted curve, though single readings scatter; the % refers to the signal ratio.

What follows are compounds tested against D(2) dopamine receptor (Homo sapiens) (UniProt P14416) (assay: Dopamine D2 receptor (DRD2) small molecule antagonists, cell-based qHTS assay (AID 1963595)). Conditions: HEK293-DRD2 cAMP HTRF antagonist mode; series mostly up to 92.4 µM; activity change, negative = inhibition: at the top concentration.
D(2) dopamine receptor (Homo sapiens), sequence (P14416 whole entry, looked up): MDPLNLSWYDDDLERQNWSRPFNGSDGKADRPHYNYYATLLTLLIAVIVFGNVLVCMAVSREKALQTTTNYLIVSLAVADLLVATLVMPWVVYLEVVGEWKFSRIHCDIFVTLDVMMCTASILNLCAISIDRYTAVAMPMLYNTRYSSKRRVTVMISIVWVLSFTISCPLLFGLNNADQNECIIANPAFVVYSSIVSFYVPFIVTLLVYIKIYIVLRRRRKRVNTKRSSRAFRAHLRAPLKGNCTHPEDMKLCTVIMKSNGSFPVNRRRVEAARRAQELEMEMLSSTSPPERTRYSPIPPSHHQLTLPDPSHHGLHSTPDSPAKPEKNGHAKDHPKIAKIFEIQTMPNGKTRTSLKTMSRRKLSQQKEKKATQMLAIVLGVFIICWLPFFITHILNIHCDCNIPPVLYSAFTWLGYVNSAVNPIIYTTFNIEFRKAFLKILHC
Excerpt: National Center for Advancing Translational Sciences [NCATS]
Division of Preclinical Innovation [DPI]
U.S. Environmental Protection Agency [EPA]
National Institutes of Environmental Health Sciences [NIEHS]
National Toxicology Program [NTP]
U.S. Food and Drug Administration [FDA]
DRD2 is the D2 subtype of the dopamine receptor, which is coupled to Gi subtype of G protein-coupled receptor. This G protein-coupled receptor inhibits adenylyl cyclase activity. The DRD2-HEK293 cell line stably expressing D2 dopamine receptor can be used for screening agonists and antagonists of interactions between D2 and its ligands. The Hek293-DRD2 cAMP assay is based on HTRF technology. It measures changes of cAMP accumulation in response to Gi coupled GPCR activation or inhibition.
Tox21 Assay Protocol Summary:
DRD2-Hek293 cells were dispensed at 600 cells/3uL/well in 1536-well white plates using a Multidrop Dispenser. After the assay plates were incubated at a 37 C/5% CO2 incubator for 24 h, 1 uL of Ro20-1724 at final concentration of 0.1 mM was transferred to the assay plate by a Flying Reagent Dispenser. Following Ro20-1724 addition, 23 nL of compound dissolved in DMSO, positive controls or DMSO only was added to the assay plates via Wako pintool station. The assay plates were incubated at room temperature for 10 min. Next, 1 uL of mixture of NKH477 (final concentration at 200 nM) and quinpirole (final concentration at 12 nM) was added into the plates. After the assay plates were incubated at room temperature for an additional 30 min, 2.5 ul/well of cAMP-d2 and 2.5 ul/well of anti-cAMP-cryptate were added respectively into the assay plates using a Flying Reagent Dispenser. The plates were incubated at room temperature for 1 h. The fluorescence intensity in the plates was measured at 340 nm excitation and 665 & 620 nm emission by an Envision plate reader.
% is set by controls: 0 for no effect and ±100 for the full control effect.

Question: How did the “activity change, negative = inhibition” value turn out when `CCOC(=O)COc1ccc(C)cc1` was run?
Answer: The value was 5.52%.

Question: Which “activity change, negative = inhibition” value does the source give for `CCC(CC)(CC(=O)Nc1cccc(/C=C/c2nc(C3CCC3)cs2)c1)C(=O)O` here?
Answer: Its value is -2.11% [at 42.5 µM].

Question: For `CCC(=O)Oc1ccc2c(c1)CC[C@@H]1[C@@H]2CC[C@@]2(C)[C@H]1C[C@@H](OC(=O)CC)[C@@H]2OC(=O)CC`, which “activity change, negative = inhibition” value is on record?
Answer: Its value is 4.32% [at 42.5 µM].

Question: For `OC(CCN1CCCC1)(c1ccccc1)C1CCCCC1` (stereo not given), which “activity change, negative = inhibition” value is on record?
Answer: Its value is 0.157% [at 42.5 µM].

Question: `N#CCC(=O)NN` was tested. Which “activity change, negative = inhibition” value did it give?
Answer: The value was 2.53% [at 42.5 µM].

Question: With `O=C(O)c1ccc(Cl)cc1Cl` as the compound, how does the “activity change, negative = inhibition” value read?
Answer: The value was 9.67%.

Question: For `Nc1ccc(S(=O)(=O)O)c(N)c1`, which “activity change, negative = inhibition” value is on record?
Answer: The value was 3.35%.

Question: How did the “activity change, negative = inhibition” value turn out when `CCO` was run?
Answer: Its value is 11.2%.

Question: Which “activity change, negative = inhibition” value does the source give for `O=C(Nc1ccccc1)c1ccccc1O` here?
Answer: The value was -11.6%.

Question: Which “activity change, negative = inhibition” value does the source give for `O=CNNC=O` here?
Answer: Its value is -8.93%.

Question: `CC1(C)S[C@@H]2[C@H](NC(=O)C(c3ccccc3)S(=O)(=O)O)C(=O)N2[C@H]1C(=O)O` (stereo not given in full) was tested. Which “activity change, negative = inhibition” value did it give?
Answer: Its value is 0.236% [at 42.5 µM].

Question: `O=C1O[C@@H]2[C@@H](O)[C@H](O)O[C@@H]2[C@H]1O` was tested. Which “activity change, negative = inhibition” value did it give?
Answer: The value was 1.54%.

Question: Which “activity change, negative = inhibition” value does the source give for `CN(C)CCN1CCOCC1` here?
Answer: Its value is -6.86%.

Question: Which “activity change, negative = inhibition” value does the source give for `O=C(Oc1ccccc1C(=O)O)c1ccccc1O` here?
Answer: The value was 2.56% [at 42.5 µM].

Question: With `NC(N)=NC(=O)Cc1c(Cl)cccc1Cl` as the compound, how does the “activity change, negative = inhibition” value read?
Answer: The value was -1.58% [at 42.5 µM].

Question: With `SC1CCCCC1` as the compound, how does the “activity change, negative = inhibition” value read?
Answer: The value was -3.5%.

Question: Which “activity change, negative = inhibition” value does the source give for `C(=C/c1ccccc1)/c1ccccc1` here?
Answer: Its value is -1.06%.

Question: With `COc1cc2nc(N3CCN(C(=O)C4CCCO4)CC3)nc(N)c2cc1OC` (stereo not given) as the compound, how does the “activity change, negative = inhibition” value read?
Answer: The value was 7.03% [at 42.5 µM].

Question: For `OC1(c2ccccc2)CCNCC1`, which “activity change, negative = inhibition” value is on record?
Answer: Its value is 0.574% [at 42.5 µM].

Question: With `CCC(C(=O)OCCN(CC)CC)c1ccccc1` (stereo not given) as the compound, how does the “activity change, negative = inhibition” value read?
Answer: The value was -1.33% [at 42.5 µM].

Question: `CC(=O)Nc1ccc(OCC(O)CNC(C)C)cc1` (stereo not given) was tested. Which “activity change, negative = inhibition” value did it give?
Answer: Its value is 17.3% [at 42.5 µM].

Question: How did the “activity change, negative = inhibition” value turn out when `NCC1CCC(C(=O)Oc2ccc(CCC(=O)O)cc2)CC1` (stereo not given) was run?
Answer: The value was 3.07% [at 42.5 µM].

Question: `COc1ccc(C(=O)N2CCN(CC(=O)N3CCOCC3)CC2)cc1` was tested. Which “activity change, negative = inhibition” value did it give?
Answer: Its value is 2.16% [at 42.5 µM].

Question: With `Cc1cc(C)cc([N+](=O)[O-])c1` as the compound, how does the “activity change, negative = inhibition” value read?
Answer: The value was 6.59%.

Question: For `CCOC(=O)[C@H](C)O`, which “activity change, negative = inhibition” value is on record?
Answer: The value was 6.97%.

Question: Which “activity change, negative = inhibition” value does the source give for `CC/C=C\CC/C=C/C(OCC)OCC` here?
Answer: Its value is -0.58%.

Question: How did the “activity change, negative = inhibition” value turn out when `C#CC(C)N(C)C(=O)Nc1ccc(Cl)cc1` (stereo not given) was run?
Answer: Its value is 7.97%.

Question: With `O=C(CCCCC(=O)Nc1c(I)cc(I)c(C(=O)O)c1I)Nc1c(I)cc(I)c(C(=O)O)c1I` as the compound, how does the “activity change, negative = inhibition” value read?
Answer: Its value is 3.9% [at 42.5 µM].

Question: Which “activity change, negative = inhibition” value does the source give for `CC1(C)CCC(C)(C)c2cc(NC(=O)c3ccc(C(=O)O)cc3)ccc21` here?
Answer: Its value is -5.32% [at 42.5 µM].

Question: Which “activity change, negative = inhibition” value does the source give for `Oc1cccc2cc3cccc(O)c3c(O)c12` here?
Answer: Its value is -6.38%.

Question: For `CCCCN1C=CN(C)C1`, which activity change, negative = inhibition is on record?
Answer: Its activity change, negative = inhibition is 2.35% [at 18.9 µM].

Question: With `NS(=O)(=O)c1cc(C(=O)NN2C[C@H]3[C@H]4CCC(C4)[C@H]3C2)ccc1Cl` as the compound, how does the “activity change, negative = inhibition” value read?
Answer: Its value is -0.173% [at 42.5 µM].

Question: For `CCCCC(CC)COC(=O)COc1ccc(Cl)cc1Cl` (stereo not given), which “activity change, negative = inhibition” value is on record?
Answer: The value was -5.35%.

Question: For `CC1=CCC2C(C1)C2(C)C` (stereo not given), which “activity change, negative = inhibition” value is on record?
Answer: Its value is 1.06%.

Question: With `COc1cc(C(=O)OC(COCCC(C)C)CN2CCOCC2)cc(OC)c1OC` (stereo not given) as the compound, how does the “activity change, negative = inhibition” value read?
Answer: Its value is 0.441% [at 42.5 µM].

Question: For `C1CCN2C[C@@H]3C[C@@H](CN4CCCC[C@@H]34)[C@H]2C1`, which “activity change, negative = inhibition” value is on record?
Answer: Its value is -8.77% [at 42.5 µM].

Question: How did the “activity change, negative = inhibition” value turn out when `O=C1OC(=O)C2CCCCC12` (stereo not given) was run?
Answer: Its value is 0.687%.

Question: With `CC(C)CCOC(=O)CC(C)C` as the compound, how does the “activity change, negative = inhibition” value read?
Answer: Its value is -0.298%.

Question: How did the “activity change, negative = inhibition” value turn out when `CCCc1nc2c(C)cc(-c3nc4ccccc4n3C)cc2n1Cc1ccc(-c2ccccc2C(=O)O)cc1` was run?
Answer: Its value is -0.646% [at 42.5 µM].

Question: With `O=C(c1ccco1)N1CCNCC1` as the compound, how does the “activity change, negative = inhibition” value read?
Answer: Its value is -7.26% [at 42.5 µM].
